In this experiment the test system is Vero E6 infected with SARS-CoV-2. The experiment in a line: inhibition of SARS-CoV-2 cytopathic effect; higher = more antiviral protection, active = above 15. To be noted: 48 h. (Protection from cytopathic effect is a common read-out in antiviral testing.)

`C[C@@H](c1ccc2nccn2c1)n1nnc2ncc(-c3cnn(C)c3)nc21` [savolitinib]: the “inhibition of SARS-CoV-2 cytopathic effect” value (from here on “inhibition”) is, setting by setting: (1 nM) 0.39% (inactive); (8.33 nM) -0.4% (inactive); (100 nM) -0.3% (inactive); (833.33 nM) 0.87% (inactive); (10000 nM) 1.9% (inactive).
For `Cc1c(C(=O)NC2CCCCC2)sc2nc3ccc(N)cc3n12` the same measures were 0.16% (inactive), -2.6% (inactive), -1.92% (inactive), -0.52% (inactive) and 0.2% (inactive).
For `Oc1ccnc2cc(Cl)ccc12` [chloroxoquinoline] the same measures were -2.22% (inactive), 0.71% (inactive), 0.09% (inactive), -0.05% (inactive) and 1.04% (inactive).
For `Cc1cc(Cn2cnc3c2C[C@@H](C(=O)O)N(C(=O)C(c2ccccc2)c2ccccc2)C3)ccc1N(C)C`, the “inhibition” value (1 nM) is -2.45% (inactive); the “inhibition” value (8.33 nM) is -1.75% (inactive); the “inhibition” value (100 nM) is -3.61% (inactive); the “inhibition” value (833.33 nM) is -1.45% (inactive); the “inhibition” value (10000 nM) is 0.19% (inactive).
For `Clc1ccc(N/N=C(\c2ccccc2)c2ccccn2)nc1` the same measures were -0.45% (inactive), -0.79% (inactive), -1.98% (inactive), 9.6% (inactive) and 16.5% (active).
On the same counts, the results for `COc1ccnc2[nH]cc(C(=O)C(=O)N3CCN(C(=O)c4ccccc4)C[C@H]3C)c12` are 1.91% (inactive), -1.88% (inactive), -0.3% (inactive), 0.28% (inactive) and 1.74% (inactive).
For `CS[C@H]1SC[C@H]2C(=O)N(C)[C@@H](C(C)C)C(=O)OC[C@@H](NC(=O)c3cnc4ccccc4n3)C(=O)N[C@@H](C)C(=O)N(C)[C@@H]1C(=O)N(C)[C@@H](C(C)C)C(=O)OC[C@@H](NC(=O)c1cnc3ccccc3n1)C(=O)N[C@@H](C)C(=O)N2C` [echinomycin] the same measures were 2% (inactive), -4.69% (inactive), -19.9% (inactive), -17.1% (inactive) and -27% (inactive).
For the compound `CC[C@@H](c1ccc(F)c(F)c1)n1c(C(=O)OC)c(-c2ccno2)[nH]c1=S`, the “inhibition” value (1 nM) was 1.31% (inactive); the “inhibition” value (8.33 nM) is 2.77% (inactive); the “inhibition” value (100 nM) is 1.18% (inactive); the “inhibition” value (833.33 nM) is 1.19% (inactive); the “inhibition” value (10000 nM) was -0.12% (inactive).
For `C=C1/C(=C\C=C2/CCC[C@]3(C)[C@@H]([C@H](C)CCCC(C)C)CC[C@@H]23)C[C@@H](O)C[C@@H]1O` [alfacalcidol] the same measures were 2.5% (inactive), -0.82% (inactive), -1.14% (inactive), 0.53% (inactive) and -5.24% (inactive).
On the same counts, the results for `CS(=O)(=O)CCNCc1nc(-c2ccc3ncnc(Nc4ccc(OCc5cccc(F)c5)c(Cl)c4)c3c2)cs1` are 1.4% (inactive), 3.81% (inactive), 0.15% (inactive), -4.71% (inactive) and -4.14% (inactive).
As to `O=C(CN1CCN(C(=O)c2ccco2)CC1)Nc1cc(C(F)(F)F)ccc1Cl`, the “inhibition” value (1 nM) is 0.23% (inactive); the “inhibition” value (8.33 nM) was -4.63% (inactive); the “inhibition” value (100 nM) is -0.17% (inactive); the “inhibition” value (833.33 nM) was 1.03% (inactive); the “inhibition” value (10000 nM) was 5.23% (inactive).
Take `O=NO` [sodium-nitrite]: the “inhibition” value was 1.28% (inactive) (1 nM); -0.03% (inactive) (8.33 nM); 3.46% (inactive) (100 nM); 3.43% (inactive) (833.33 nM); 0.91% (inactive) (10000 nM).
For `CC1(C)S[C@@H]2[C@H](NC(=O)[C@H](NC(=O)N3CCN(S(C)(=O)=O)C3=O)c3ccccc3)C(=O)N2[C@H]1C(=O)O` [mezlocillin] the same measures were -0.34% (inactive), 0.68% (inactive), -1.11% (inactive), -0.82% (inactive) and 0.79% (inactive).
On the same counts, the results for `C=CCNc1nc(NCC=C)nc(N2CCN(C(c3ccc(F)cc3)c3ccc(F)cc3)CC2)n1` [almitrine] are -6.44% (inactive), -3.95% (inactive), -7.43% (inactive), -4.59% (inactive) and -8.59% (inactive).
`CNS(=O)(=O)Cc1ccc2[nH]cc(CCN(C)C)c2c1` [sumatriptan]: the “inhibition” value is 1.16% (inactive) (1 nM); 0.24% (inactive) (8.33 nM); 1.25% (inactive) (100 nM); 0.28% (inactive) (833.33 nM); -0.08% (inactive) (10000 nM).
For `CCc1c(O)cc(O)c(C(=O)c2ccc(OCCN3CCOCC3)c(OC)c2)c1CC(=O)N(CCOC)CCOC` the same measures were -1.17% (inactive), -2.57% (inactive), -1.95% (inactive), -1.17% (inactive) and 0.48% (inactive).
For `Cc1ccnc2c1CCCC2C(N)=S` (stereo not given) [isotiquimide] the same measures were 2.13% (inactive), 1.38% (inactive), 1.08% (inactive), 1.85% (inactive) and 2.59% (inactive).
Take `CCC(CC)CC1(C(=O)Nc2ccccc2SC(=O)C(C)C)CCCCC1` [dalcetrapib]: the “inhibition” value runs as follows: (1 nM) -1.76% (inactive); (8.33 nM) -0.46% (inactive); (100 nM) -1.34% (inactive); (833.33 nM) -4.44% (inactive); (10000 nM) -2.5% (inactive).

(Values after the supplement of paper PMC13380429.)
